From PubChem BioAssay
ClpP mod: qHTS Assay for Activators of ClpP. ATP-dependent Clp protease proteolytic subunit (Bacillus subtilis (strain 168)), P80244. purified B. subtilis ClpP, FRET peptide cleavage, 20 min. Potency, µM (series often up to 57.5 µM), for the others: top-dose activity change, negative = active. 340,000 tested, 1.9% active. AID 651965, 2013; active means well fitted falling curve with a large enough effect; inconclusive means small, poorly fitted or top-dose-only effect; inactive means no such curve, though single readings can be large or run the other way; further: potency means the concentration at half of the fitted maximal effect; the source files actives as falling curves though it sought activators and does not explain the sign; nearly all actives have a fitted effect of over 65% in size
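Buffer: 100 mM Tris/HCl pH8, 100 mM KCl, 0.05% low protease BSA, 2.5% glycerol, 0.01% Tween-20. ClpP 10 microg/mL final; 20 min RT; delta FRET normalized to ADEP and DMSO controls.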
IL-2 act: activates IL-2 in a cell-based reporter assay; IL-2 activation reporter assay, cell-based qHTS; stimulated with anti-CD3/CD4/CD28 beads; in transgenic mouse T cells; activation, % (series mostly up to about 46 µM); 360,000 tested, 0.065% active; in the data active means activation above about 50%; inconclusive means mostly about 30% to 49%; further: 0% is about no effect
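Readout: EGFP and DsRed signals by fluorescent plate cytometry. Unstimulated transgenic mouse T cells received compound 60 min before antibody-bead stimulation, then incubated 18 h at 37 degrees C.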
USP2a inh: blocks human ubiquitin-specific protease USP2a. O75604. USP2 core, Ub-CHOP2 coupled fluorogenic reporter, 485/531. 330,000 tested, 0.01% active. Potency, µM (highest dose often 38.3 µM), for inactives: at the highest dose activity change, negative = inhibition, hits mostly inhibitors;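 further: potency means the concentration at half of the fitted maximal effect; plate controls were DMSO wells for no effect and full inhibition by NEM control for full effect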
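Cell-free coupled assay: 10nM USP2 core preincubated 30min RT with compound in Tris-HCl pH 8.0/CaCl2/CHAPS buffer, then 25nM Ub-CHOP2 and 25nM reporter substrate; fluorescence (Ex 485/Em 531) read after 60min RT, normalized to NEM inhibition, concentration-response curves fitted.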
PKM2 act: PKM2 (human) enzyme activation | AID 1631 | P14618 | Potency, µM (titrated, usually from 57.5 µM), inactives show at the highest dose activation, actives largely listed as activators | purified PKM2, Kinase-Glo ATP luminescence, activation; response scale: 0% is enzyme alone, no compound | 260,000 tested, 0.34% active; further: potency means the concentration at half of the fitted maximal effect; on the % scale 0 is the no-effect control and ±100 the full control effect; nearly all actives have a fitted effect of over 55% in size
Target sequence (P14618 whole entry, looked up): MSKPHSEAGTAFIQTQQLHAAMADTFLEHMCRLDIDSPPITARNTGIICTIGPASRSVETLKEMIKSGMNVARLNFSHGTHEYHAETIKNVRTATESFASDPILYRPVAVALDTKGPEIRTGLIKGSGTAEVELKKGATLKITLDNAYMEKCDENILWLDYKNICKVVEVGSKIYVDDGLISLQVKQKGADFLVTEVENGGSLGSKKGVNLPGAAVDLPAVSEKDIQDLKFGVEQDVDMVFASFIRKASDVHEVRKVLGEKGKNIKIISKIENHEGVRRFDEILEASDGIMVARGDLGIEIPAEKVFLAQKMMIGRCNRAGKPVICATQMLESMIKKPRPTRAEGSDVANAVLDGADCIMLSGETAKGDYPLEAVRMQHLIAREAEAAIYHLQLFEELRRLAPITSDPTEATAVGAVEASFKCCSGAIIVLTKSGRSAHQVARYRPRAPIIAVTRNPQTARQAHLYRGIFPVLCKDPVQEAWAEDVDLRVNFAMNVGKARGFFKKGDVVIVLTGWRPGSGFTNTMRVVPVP
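Purified hPK-M2 (>95%) run at intermediate activity with 0.1 mM ADP and 0.5 mM PEP in 50 mM imidazole pH 7.2, KCl, MgCl2; 1 h room temperature. ATP formed read by Kinase-Glo luminescence; normalized to uninhibited and no-enzyme controls.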
a7 integrin act: activators of alpha7 integrin expression for muscular dystrophy | Potency, µM (highest dose often 38.3 µM), for inactives: at the top dose activation, most hits filed as activators | alpha7betagal myoblasts, beta-gal FDG fluorescence, 48 h | 350,000 tested, 0.064% active;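 further: potency means the concentration at half of the fitted maximal effect; 100% = response of the positive control SU9516; nearly all actives have a fitted effect of over 60% in size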
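Alpha7betagal+/- myoblasts (passage 13) were plated 16-24 hr, then exposed to compounds (1:260 dilution of DMSO stock) for 48 hours at 37C. After MPER lysis, β-galactosidase reporter activity was read as FDG fluorescence (ex 480/em 540) after 30 minutes.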
Pin1 inh: inhibitors of human Pin1; Potency, µM (series often up to 115 µM), for inactives: at the top dose activity, negative = inhibition, hits mostly inhibitors; Pin1 FP peptide displacement, HiFluor488, 10 min; 390,000 tested, 0.009% active; Q13526; active means well fitted inhibition curve with a large enough effect in the polarisation, with a control signal flat, not every such curve was filed as active; inconclusive means small, poorly fitted or top-dose-only effect, or effect the other way, or a change in a side signal; inactive means no such curve, though single readings can be large or run the other way; the % refers to the polarisation; further: potency means the concentration at half of the fitted maximal effect; on the % scale 0 is the no-effect control and ±100 the full control effect
Target sequence (Q13526 whole entry, looked up): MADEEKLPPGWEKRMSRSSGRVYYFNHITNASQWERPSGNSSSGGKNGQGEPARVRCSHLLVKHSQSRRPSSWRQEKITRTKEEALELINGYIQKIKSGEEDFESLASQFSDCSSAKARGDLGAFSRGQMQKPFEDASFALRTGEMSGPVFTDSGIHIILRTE
ClpP inh valid: Bacillus subtilis ClpP inhibition, validated hit; Potency, µM (highest dose often 57.5 µM), for the others: top-dose activity change, negative = inhibition, most hits filed as inhibitors; shares compounds with ClpP mod; 470 tested, 40% active; purified B. subtilis ClpP, FRET-FV substrate cleavage, 20 min; AID 743245; further: potency means the concentration at half of the fitted maximal effect; on the % scale 0 is the no-effect control and ±100 the full control effect; nearly all actives have a fitted effect of over 70% in size
* marks the source's active call; other numbers are inactive results; ? = inconclusive; / = no result given; [ ] = remark or other dose. An excerpt weighted towards active compounds, which were near 1.9% of everything screened. Unless noted, the call rests on the fitted dose curve; in most records, active means well fitted curve in the direction sought with a large enough effect; inconclusive means small, poorly fitted or top-dose-only effect, or another doubt; inactive means no such curve, though single readings can be large; an effect the other way counts as inactive or inconclusive.

SMILES	ClpP mod	IL-2 act	USP2a inh	PKM2 act	a7 integrin act	Pin1 inh	ClpP inh valid
CC(=O)NC(Cc1cccc(F)c1)C(=O)NC1CCN(c2ncccc2[N+](=O)[O-])CC1 (stereo unspecified)	-1.3%	0.8	8.7%	4.5%	-11.0%	-1.8%	/
O=C(C[n+]1ccccc1Br)c1ccc(Cl)cc1	0.4%	/	/	/	/	/	/
COc1c(C)cc(C(=O)C2CCCN(S(=O)(=O)N(C)C)C2)cc1C (stereo unspecified)	2.82µM*	1.6	0.8%	3.0%	-2.4%	-1.2%	-9.6%
CN(C)S(=O)(=O)c1ccc(C(=O)Nc2nc(-c3cc4ccccc4o3)cs2)cc1	140.0%	-1.6	2.8%	0.0%	7.1%	12.1%	-25.3%
CC#CCN1c2ccccc2[C@]23C[C@@H](C(=O)OC)N(S(=O)(=O)c4c(C)noc4C)C2=NC(C(=O)OC)=C(C(=O)OC)[C@H]13	/	/	/	3.7%[11.5 µM]	/	/	/
CC(C)CNC(=O)NC1C(NC(=O)NCC(C)C)N(C)C(=O)N1C (stereo unspecified)	44.3%	0.4	0.1%	-11.7%	11.5%	-6.7%	0.0%
COc1ccccc1NC(=O)CN1CCCCC1	3.98µM*	0.0	4.1%	-6.4%	-1.4%	-2.5%	0.1%
Cc1ccc(-n2nc(CO)c(C(=O)NCc3ccccn3)n2)cc1	16.4%	/	/	/	/	-2.0%	/
CC1CCN(S(=O)(=O)c2ccc(NC(=O)c3cccs3)cc2)CC1	126.9%	0.5	-1.9%	-3.2%	21.5%	1.4%	-1.5%
COc1ccc(CCNc2ncnc3nc[nH]c23)cc1	0.7%	/	/	/	/	-3.0%	/
CCCCCn1cc2c(c1-c1ccc(Cl)cc1)c(=O)n(C)c(=O)n2C	10µM*	/	/	/	/	-4.7%	?
O=C(COC(=O)c1ccccc1Cl)Nc1cccnc1Cl	-0.3%	-0.3	0.0%	/	11.5%	-2.6%	/
Nc1ncnc2oc(-c3ccco3)c(-c3ccco3)c12	8.91µM*	0.7	1.7%	?	-20.8%	/	21.7µM*
CCOc1ccc(NC(=O)c2cc3c(-c4ccccc4F)nn(C)c3s2)cc1	187.7%	/	/	/	/	13.3%	?
Cc1cc(=O)oc2c(CN(CC(C)C)CC(C)C)c(O)ccc12	3.9%	0.0	0.6%	-0.4%	6.6%	-2.1%	/
N#Cc1c(-c2ccc(Cl)cc2)no[n+]1[O-]	/	/	/	/	/	-9.1%	/
Cc1ccc2nc(-c3ccc(C)c(NC(=O)COc4ccccc4Cl)c3)oc2c1	-11.1%	/	/	/	/	/	/
CCOc1ccc(CC(=O)Nc2c(C(=O)Nc3ccccc3)oc3ccccc23)cc1OCC	231.0%	-1.1	1.7%	-1.3%	10.6%	?	?
CCN(CC(=O)NC1CCS(=O)(=O)C1)S(=O)(=O)c1ccc(C)c(C)c1 (stereo unspecified)	-1.0%	-0.3	-3.5%	-16.9%	7.9%	-4.9%	/
CCCCCn1nc(C)c(/C=N/NC(=O)c2ccoc2C)c1C	0.5%	-1.7	2.3%	-22.1%	24.2%	-2.5%	/
CC(=O)N1CCC2(CC1)CC(=O)c1cc(OCC(=O)N3CCOCC3)ccc1O2	3.7%	-0.2	4.9%	2.6%	-11.7%	-0.5%	/
CCN(CC)CCCN(Cc1cc2cc3c(cc2[nH]c1=O)OCO3)C(=S)Nc1ccccc1	/	-0.2	-1.0%	4.8%	-22.1%	0.1%	/
C=C1Nc2ccccc2C(=O)N1c1ccc(C(=O)N2CCN(C(=O)c3ccco3)CC2)cc1	4.5%	/	/	/	/	-11.4%	/
CC1=C(C(=O)Nc2ccccc2)C(c2ccc(C)cc2)N=C(Nc2nc3ccccc3o2)N1 (stereo unspecified)	5.01µM*	-3.1	-1.1%	-3.3%	-60.3%	9.6%	24.3µM*
COc1ccc(/C=C/c2nccc3ccccc23)cc1OC	-9.6%	/	/	/	/	/	/
SMILES	ClpP mod	IL-2 act	USP2a inh	PKM2 act	a7 integrin act	Pin1 inh	ClpP inh valid
CN(Cc1ccco1)C(=O)c1c[nH]c2ccc(S(=O)(=O)Nc3ccc4c(c3)OCCO4)cc2c1=O	3.55µM*	-0.6	2.2%	-8.1%	10.1%	6.6%	-2.5%
CC(=O)Nc1ccc(-c2nnc(SCc3ccccc3)n2C)cc1	-0.1%	/	/	/	/	/	/
COc1ccc2cc(C(=O)NC3CCCCC3)c(=O)oc2c1	2.24µM*	-6.6	-0.4%	-3.0%	10.4%	7.7%	21.7µM*
NC(=O)c1ccc2c(c1)OCCO2	30.7%	-0.4	2.2%	-2.8%	39.7%	-1.6%	-2.1%
Cc1ccc(NC(=O)c2oc3ccccc3c2NC(=O)Cc2ccccc2)cc1	145.3%	/	/	/	/	0.5%	?
COc1ccc2c(c1)CCc1c(C(=O)Nc3cc(C)n(Cc4ccc(Cl)cc4)n3)noc1-2	59.8%	-0.7	1.3%	8.2%	2.6%	3.8%	-17.2%
